The results in this text go back to PMC4552634, “A New Set of Chemical Starting Points with Plasmodium falciparum Transmission-Blocking Potential for Antimalarial Drug Discovery” (PLoS ONE, 2015).

Where two headings read alike, the source gives them in different places. Screen size: about 13,000 compounds; about 3,200 (25%) showed an effect of 50% or more. Some of the results follow.

The experiment has as its system P. falciparum stage V gametocytes. Set-up: BacTiter-Glo ATP luminescence viability of purified stage V gametocytes in 384-well plates, per cent inhibition versus DMSO. To be noted: 48 h, 5 µM, inhibitor.

For the compound `Cc1cc(C(=O)Nc2ccc3c(c2)CCN3C2CCN(Cc3ccc4nsnc4c3)C2)no1` (stereo not drawn) [TCMDC-135076], the % Inhibition (in general, the relative decrease from the control value, in per cent) worked out at -30.56%. Regarding `CCCC(C(=O)OCCN(CC)CC)(c1ccc(Cl)cc1)c1ccc(Cl)cc1` [TCMDC-141994], the “% Inhibition” value is on record as 16.96%. Same read-out and setting: as for `CCCCCC(C)N=C(Nc1ccc([N+](=O)[O-])cc1O)Nc1ccccc1Br` (stereo not drawn) [TCMDC-140073], the figure is -48.06%; as for `NC(=O)C1CCN(Cc2ccc(-c3cccc(-c4nc5ccc(F)cc5[nH]4)c3)cc2)CC1` [TCMDC-132689], -35.18%; as for `Cc1noc(C)c1-c1cccc(C(=O)NC2CCN(CCNC(=O)C(c3ccccc3)c3ccccc3)CC2)c1` [TCMDC-133354], 85.49%.

Turning to `O=C(NCCCCN1CCN(c2ccc3c(c2)CCC3)CC1)c1ccc(NC(=O)c2ccc(Cl)cc2)cc1` [TCMDC-138512], the “% Inhibition” value is listed as -2.19%.

Consider `COc1cccc(CNC(=O)c2ccnc(-c3ccc(CNCCOc4ccccc4)cc3)c2)c1` [TCMDC-134501], for which the “% Inhibition” value was 1.442%.

`COC(=O)c1ccc2c(-c3nc4ccc(OC)cc4[nH]3)c[nH]c2c1` [TCMDC-135457]: the “% Inhibition” value was 32.14%. `COc1cc2ccccc2c(OC)c1CCNCCCCNCCc1c(OC)cc2ccccc2c1OC` [TCMDC-137842]: the “% Inhibition” value was found to be 116.9%. In the case of `CCOc1cc(C(=O)N[C@@H](Cc2ccccc2)[C@H](O)CNCc2cccc(OC)c2)cc(N2CCCCS2(=O)=O)c1` [TCMDC-134521], the “% Inhibition” value is given as -19.61%. Turning to `O=C1Nc2cccc3c2C1(CCCCN1CCC(c2c(-c4ccc(F)cc4)[nH]c4ccccc24)CC1)CCC3` (stereo not drawn) [TCMDC-140656], the “% Inhibition” value worked out at 74.07%. Same read-out and setting: as for `Fc1ccc2nc(-c3cccc(-c4ccc(CNCc5ccccc5)cc4)c3)[nH]c2c1` [TCMDC-132702], the figure is -56.98%; as for `CNCCNCc1cccc(-c2ccc(-c3nc4cccc(C)c4[nH]3)s2)c1.O=C(O)C(F)(F)F` [TCMDC-132835], 98.35%; as for `O=S(=O)(NC1CCN(c2ccnc3cc(Cl)ccc23)C1)c1ccc(C(F)(F)F)cc1` (stereo not drawn) [TCMDC-133662], -7.86%. As to `O=C(Nc1ccc(Cl)c(Cl)c1)N[C@H]1CCN(CCCCCNC(=O)C2CC2c2ccc(Cl)c(Cl)c2)C1` (stereo partly drawn) [TCMDC-136266], the “% Inhibition” value came out at -8.426%. `Cc1cc(C(F)(F)F)n2nc(C(=O)N(Cc3cncn3Cc3cccc(F)c3)CC3CC3)cc2n1` [TCMDC-132460]: the “% Inhibition” value is 0.2406%. As to `Cc1nc(-c2ccc(-c3ccc(C(=O)Nc4ccc(I)c(OCC5CCCN5C)c4)cc3)c(C)c2)no1` (stereo not drawn) [TCMDC-139110], the “% Inhibition” value is listed as -18.97%. Take `CCCCCCCn1c(=O)c(C(=O)Nc2c(C)cccc2C)c(O)c2ccccc21` [TCMDC-124465]: the “% Inhibition” value is reported as 13.41%. As to `Cc1ccc2nc(C)cc(N/N=C/c3ccc([N+](=O)[O-])cc3)c2c1` [TCMDC-142070], the “% Inhibition” value was 109.1%. `O=C(Nc1cccc(CN2CCN(C(=O)c3cccc(F)c3)CC2)c1)c1ccco1` [TCMDC-136324]: the “% Inhibition” value was 35.66%. On to `NC(=O)CNC(=O)CCCN=C(N)N` [TCMDC-131667], for which the “% Inhibition” value is listed as 20.86%. `COc1ccc2ccccc2c1CNCC1CCN(CC2CCCCC2)CC1` [TCMDC-141412]: the “% Inhibition” value is -44.03%.

Consider `CCCCCCN1CCCN(Cc2ccc(C(=O)Nc3ccc(F)c(F)c3)cc2)CC1` [TCMDC-136392], for which the “% Inhibition” value came out at -27.76%. Consider `CN(C)CCOc1ccc2c(c1)OC(C)(C)C=C2c1cccc2ccccc12` [TCMDC-131402], for which the “% Inhibition” value stood at -10.44%. With `CC(=O)Nc1cccc(NC(=O)CSc2ccc(-c3nc4ccccc4[nH]3)cn2)c1` [TCMDC-123529], the “% Inhibition” value is 49.75%. The same measure, in the same setting: with `O=C(CSc1nccn1C1CCCC1)Nc1cc(C(F)(F)F)ccc1Cl` [TCMDC-125066] the figure was 0.3827%. On to `Cc1cccc2nc(-c3ccc(-c4ccc(NC(=O)NCc5cccc(F)c5)cc4)s3)[nH]c12` [TCMDC-133286], for which the “% Inhibition” value turned out to be 5.156%. As for `CC[C@H](C)CNC(=O)c1cncc(-c2ccc(CNCCOc3ccccc3)cc2)c1` [TCMDC-134239], the “% Inhibition” value is -0.3321%. Consider `NC1=NC(c2ccccc2)(c2ccccc2)C(=O)N1Cc1ccccc1Br` [TCMDC-136813], for which the “% Inhibition” value was found to be -33.84%.

On to `COc1ccc(-c2ccc(NC(=O)c3cccc(C#N)c3)cc2)cc1CN1CCC(O)CC1` [TCMDC-132534], for which the “% Inhibition” value is given as -38.76%. Consider `CCOC(=O)N(C)/N=C/[C@H](CCc1ccccc1)NC(=O)[C@H](CC(C)C)NC(=O)c1cc2cccc(OC)c2o1` [TCMDC-136018], for which the “% Inhibition” value is reported as 75%.

Consider `COc1cc(C2=NN(S(=O)(=O)c3c(Cl)cc(Cl)cc3Cl)CCCC2)ccc1Cl` [TCMDC-136212], for which the “% Inhibition” value is -48.52%. In the case of `COc1ccc2nccc([C@@H](O)CN3CCC(c4cc(-c5ccc(Cl)cc5)n[nH]4)CC3)c2n1` [TCMDC-141436], the “% Inhibition” value is listed as 81.16%. As to `Cc1cccc2[nH]c(-c3cccc(-c4ccc(NC(=O)c5cnc[nH]5)cc4)c3)nc12` [TCMDC-136937], the “% Inhibition” value turned out to be 92.2%. For the compound `O=C(/C=C/c1ccc(Cl)c(Cl)c1)NCCCCCN1CCCC(C(=O)Nc2ccc(Cl)c(Cl)c2)C1` (stereo not drawn) [TCMDC-136126], the “% Inhibition” value came out at 74.26%. As to `COc1ccc(C2CC(=O)C3=C(C2)NC(C)=C(C(=O)OC(C)C)C3c2cccc(O)c2)cc1OC` (stereo not drawn) [TCMDC-125636], the “% Inhibition” value was determined as 49.05%.

Take `Cc1cccc(NC(=O)c2cnc(N3CCN(c4ccncc4)CC3)c(Cl)c2)c1` [TCMDC-134625]: the “% Inhibition” value came out at 39.85%. As for `OC(CNc1ccnc(Nc2cccc(CCN3CCOCC3)c2)n1)c1ccccc1` (stereo not drawn) [TCMDC-136463], the “% Inhibition” value was 12.7%.

Take `O=C(CCc1cccnc1)Nc1cccc(-c2ccc(-c3nc4ccc(C(F)(F)F)cc4[nH]3)cc2)c1` [TCMDC-132148]: the “% Inhibition” value stood at -27.41%. As to `COc1ccc(-c2ccc(CNCc3ccccc3)cc2)cc1S(=O)(=O)NCCN1CCCC1` [TCMDC-132230], the “% Inhibition” value is recorded as 103.5%. `CCC1CN2CCc3c([nH]c4ccccc34)[C@@H]2C[C@@H]1CC1NCCc2cc(OC)c(OC)cc21` (stereo partly drawn) [TCMDC-142009]: the “% Inhibition” value (% Inhibition) is given as -17.31%.

As for `CC1CN(c2cnn(C/C=C/c3ccc(NC(=O)c4ccc5nonc5c4)cc3)c(=O)c2Cl)CC(C)N1` (stereo not drawn) [TCMDC-132468], the “% Inhibition” value was found to be 104.2%. For `Cc1onc(-c2ccc(Cl)cc2)c1-c1ccnn1S(=O)(=O)c1ccc(Cl)cc1` [TCMDC-123770], the “% Inhibition” value came out at 63.51%. For the compound `N#Cc1ccc(N[C@@H](CC2CCCCC2)C(=O)N[C@@H]2CCCc3ccccc32)c2ccccc12` [TCMDC-136633], the “% Inhibition” value came to 13.98%. Consider `CC(C)NCc1ccc(-c2cccc(-c3nc4ccccc4[nH]3)c2)cc1` [TCMDC-132550], for which the “% Inhibition” value is -10.92%.

With `COc1ccc(-c2cccc(NC(=O)c3cccc(Cl)c3)c2)cc1CN1CCN(C)CC1` [TCMDC-132617], the “% Inhibition” value was 28.66%.

On to `Oc1cccc(Nc2ccnc3cc(-c4nccs4)ccc23)c1` [TCMDC-138297], for which the “% Inhibition” value is -47.13%. With `COc1cc(F)c2ncc(Cl)c(CCN3CCC(NCc4cc5c(cn4)OCCO5)CC3)c2c1` [TCMDC-134284], the “% Inhibition” value was 7.425%. `CCc1c[nH]c2c(N3CCCC3=O)cc(C(=O)N[C@@H](Cc3ccccc3)[C@H](O)CNC3CCCCC3)cc12` [TCMDC-135024]: the “% Inhibition” value is given as 43.33%. On to `N#CN1CC[C@@H](NS(=O)(=O)Cc2ccc(Cl)c(Cl)c2)C1` [TCMDC-133787], for which the “% Inhibition” value is 27.55%.

With `CCN(c1cc(C)nc(Nc2ccc(Cl)cc2)n1)[C@H]1CCN(Cc2ccccc2)C1` [TCMDC-132205], the “% Inhibition” value came out at -28.73%. Consider `O=C(NCCCCN1CCN(CC=Cc2ccccc2)CC1)c1ccc(NC(=O)c2cc(Cl)cc(Cl)c2)cc1` [TCMDC-138216], for which the “% Inhibition” value is reported as -21.85%. On to `Oc1cccc(CCNCCCCCCNCCc2ccc(Cl)cc2)c1` [TCMDC-131285], for which the “% Inhibition” value was found to be 116.7%. For `NC(=O)c1ccsc1NC(=O)CNC(c1ccccc1)c1ccc(Cl)cc1` (stereo not drawn) [TCMDC-125330], the “% Inhibition” value was found to be 14.63%.

`Cc1cccc(CNc2nc(C)cc(N[C@@H](CC(C)C)C(=O)NCc3cccc(F)c3)n2)c1` [TCMDC-134890]: the “% Inhibition” value is reported as -6.286%. As to `Oc1ccc2[nH]cc(C3CCN(CCCNCc4ccc(-c5ccccc5)cc4)CC3)c2c1` [TCMDC-139047], the “% Inhibition” value turned out to be 101.4%. On to `CSc1ccc2nccc(Nc3ccc(Oc4ccccc4)cc3)c2c1` [TCMDC-138375], for which the “% Inhibition” value is recorded as -18.84%. For the compound `CN(C)Cc1ccc(CN2CCN(CCOc3ccc(-c4ccc(Cl)cc4)cc3)CC2)o1` [TCMDC-138673], the “% Inhibition” value is 36.52%. As for `Cc1cccc2[nH]c(-c3cccc(-c4ccc(NC(=O)Nc5ccc6c(c5)OCO6)cc4)c3)nc12` [TCMDC-133163], the “% Inhibition” value is -27.37%. With `COc1ccc2c(c1)CC(C)(C)NC2CCCCCCCCC1NC(C)(C)Cc2cc(OC)ccc21` (stereo not drawn) [TCMDC-137935], the “% Inhibition” value came to 92.87%. The same measure, in the same setting: with `Cc1cccc(CN2CCCN(Cc3cccc(C(=O)Nc4ccc(C(C)(C)C)cc4)c3)CC2)c1` [TCMDC-135984] the figure was -91.41%. On to `Fc1ccc(CN2CCN(c3ncnc4cc(-c5ccccc5)sc34)CC2)cc1` [TCMDC-132385], for which the “% Inhibition” value turned out to be -47.67%. The same measure, in the same setting: as for `CCCc1cccc(OC)c1OCCCON1C(N)=NC(N)=NC1(C)C` [TCMDC-131338], the figure is -11.7%. On the same count and under the same terms, with `CC(C)Cn1c(Sc2ccc(C#N)c([N+](=O)[O-])c2)nnc1-c1ccccc1` [TCMDC-141918] the figure was 17.88%; with `COc1cc(C(=O)N2CCOC(CCN3CCC(c4ccc(Cl)cc4)CC3)(c3ccc(Cl)c(Cl)c3)C2)cc(OC)c1OC` (stereo not drawn) [TCMDC-135566], -3.164%; with `O=S(=O)(NCCN1CCCC1)c1cccc(-c2ccc(CNCc3ccsc3)cc2)c1` [TCMDC-132290], 92.71%.
